Structures are written as SMILES. About 220 (0.56%) of roughly 39,000 compounds showed activity. The full list was thinned out, with actives kept by preference. A number with no mark means an inactive call.
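Note: Wild-type cells incubated without shaking, value is the mean of two biological replicates.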

The test deals with Escherichia coli K-12 BW25113. Nature of the test: relative growth (OD600 normalised to plate interquartile mean) (fraction); higher = less growth inhibition, active = 0.2 or less. To be noted: 50 µM; LB; incubation time: overnight (16-24 h).
`CC1(C)SC2C(NC(=O)C(N)c3ccccc3)C(=O)N2C1C(=O)[O-].[Na+]` (stereo unspecified): the relative growth was 1.06. As for `Nc1nc(=O)c2ncn(COCCO)c2[nH]1`, the figure is 1. With `N[C@@H]1CN(c2c(F)cc3c(=O)c(C(=O)O)cn([C@@H]4C[C@@H]4F)c3c2Cl)CC12CC2`, the relative growth is 0.0347 (active). As for `CN(C)[C@@H]1C(=O)C(C(=O)NCN2CCCC2)=C(O)[C@@]2(O)C(O)=C3C(=O)c4c(O)cccc4[C@@](C)(O)[C@H]3C[C@@H]12`, the figure is 0.516; as for `CC(C)(C)c1ccc(NC(=O)N[C@H]2CCCc3ccccc32)cc1`, 1.03; as for `O=C(CN1CCOCC1)NCC[C@H]1CC[C@@H](NC(=O)Nc2ccccc2)[C@@H](CO)O1`, 1.01. As for `C[N+](C)(CCOc1ccccc1)Cc1ccccc1.O=C(O)c1cc2ccccc2c(Br)c1O`, the figure is 0.944; as for `COc1ccc(C(=O)Nc2ccc3c(c2)C(=O)N(C)[C@@H]2CC[C@@H](CC(=O)NCC4CC4)O[C@H]2CO3)cc1`, 0.96.

In the case of `C[C@@H]1CN([C@H](C)CO)C(=O)c2cc(NC(=O)Nc3ccc(F)cc3)ccc2O[C@@H]1CN(C)S(=O)(=O)c1cn(C)cn1`, the relative growth was 1.01. As for `C=CCC[C@H](Cc1ccc(F)cc1)C(=O)O[C@@H](CNC(=O)[C@@H](CC=C)CC(=O)N(CCO)Cc1ccccc1)c1ccccc1`, the figure is 1.07; as for `CC1=C(C(=O)O)N2C(=O)[C@@H](NC(=O)[C@@H](N)c3ccccc3)[C@H]2SC1`, 0.998.

`CCC(NC(C)C)C(O)c1ccc(O)c(O)c1.CS(=O)(=O)O` (stereo unspecified): the relative growth is 1.04. As for `CC(=O)NC[C@H]1CN(c2ccc(N3CCN(C(=O)CO)CC3)c(F)c2)C(=O)O1`, the figure is 0.38; as for `CON=C(C(=O)NC1C(=O)N2C(C(=O)[O-])=C(CSc3nc(=O)c([O-])nn3C)CSC12)c1csc(N)n1.O.O.O.[Na+].[Na+]` (stereo unspecified), 0.0494 (active).

Regarding `Cc1ccc(S(=O)(=O)N(C)C[C@H]2Oc3ccc(NS(=O)(=O)c4ccccc4)cc3CC(=O)N([C@@H](C)CO)C[C@H]2C)cc1`, the relative growth is 0.993. The figure for `C[C@H]1CN([C@@H](C)CO)C(=O)Cc2cc(NC(=O)CCN3CCOCC3)ccc2O[C@@H]1CN(C)S(=O)(=O)c1cn(C)cn1` is 1.03. The figure for `CCOC(=O)[C@@H](C)n1ncn2cccc2c1=O` is 1.01.

`CCCC#Cc1ccc2c(c1)O[C@@H](CN(C)C(=O)c1cnccn1)[C@@H](C)CN([C@H](C)CO)S2(=O)=O`: the relative growth is 0.971. As for `CCCCCCCCCCCCC[N+](C)(C)Cc1ccccc1`, the figure is 0.0319 (active). The figure for `Cc1cn([C@H]2C[C@H](N=[N+]=[N-])[C@@H](CO)O2)c(=O)[nH]c1=O` is 0.048 (active). The figure for `COc1ccccc1-c1cnc2c(c1)C(=O)N([C@@H](C)CO)C[C@@H](C)[C@H](CN(C)C(=O)c1cccnc1)O2` is 1.02. For the compound `C[C@@H]1CN([C@H](C)CO)C(=O)c2cc(NC(=O)Nc3ccc(C(F)(F)F)cc3)ccc2O[C@H]1CN(C)Cc1ccc(C(F)(F)F)cc1`, the relative growth was 1.02. As to `C[C@@H]1CN([C@H](C)CO)C(=O)c2cc(NC(=O)Nc3ccc(F)cc3)ccc2O[C@@H](C)CCCCO[C@H]1CN(C)C(=O)Nc1ccc(C(F)(F)F)cc1`, the relative growth is 1. As for `C[C@H](CO)N1C[C@H](C)[C@@H](CN(C)S(=O)(=O)c2ccccc2)OCCCC[C@H](C)Oc2ccc(NS(=O)(=O)c3cn(C)cn3)cc2C1=O`, the figure is 0.993. The figure for `COc1cc(N)ccn1` is 1.07; for `COc1ccc(NC(=O)Nc2ccc3c(c2)C(=O)N([C@@H](C)CO)C[C@H](C)[C@H](CN(C)S(C)(=O)=O)O3)cc1` it is 0.991; for `C[C@@H]1CN([C@@H](C)CO)S(=O)(=O)c2ccc(Br)cc2O[C@@H]1CN(C)S(=O)(=O)c1ccc(F)cc1` it is 1.04. For `CN(C)CCOC(c1ccccc1)c1ccccc1.Cl`, the relative growth was 1.12. Consider `COc1ccc(S(=O)(=O)Nc2cccc3c2O[C@@H](CN(C)S(=O)(=O)c2ccc(OC)cc2)[C@H](C)CN([C@@H](C)CO)C3=O)cc1`, for which the relative growth was 1.01. In the case of `CN1CCN(C(=O)C[C@@H]2CC[C@H]3[C@@H](COC[C@@H](O)CN3Cc3ccc4c(c3)OCO4)O2)CC1`, the relative growth was 0.988. As for `C[C@H]1CN([C@@H](C)CO)C(=O)c2cccc(NS(=O)(=O)c3ccccc3)c2O[C@H]1CN(C)S(C)(=O)=O`, the relative growth is 0.967.

As to `NC[C@H]1CC[C@H](C(=O)N2CCC(c3ccncc3)CC2)CC1`, the relative growth was 1.03.

Consider `O=C(NO)c1ccc(C(=O)N/N=C/[C@H](O)[C@@H](O)[C@H](O[C@@H]2O[C@H](CO)[C@H](O)[C@H](O)[C@H]2O)[C@H](O)CO)cc1`, for which the relative growth is 0.996. As to `C[C@@H]1CCCCO[C@H](CN(C)C(=O)Nc2ccc(C(F)(F)F)cc2)[C@@H](C)CN([C@@H](C)CO)C(=O)c2cc(NC(=O)c3ccncc3)ccc2O1`, the relative growth is 0.979.

Regarding `CN(C)CCCNC(=O)C[C@@H]1CC[C@@H]2[C@H](COc3ccc(NS(C)(=O)=O)cc3C(=O)N2C)O1`, the relative growth is 1. For `Cc1noc(C)c1S(=O)(=O)Nc1ccc2c(c1)C(=O)N([C@@H](C)CO)C[C@H](C)[C@@H](CN(C)Cc1ccccc1)O2`, the relative growth is 0.968.

On to `COc1ccc(S(=O)(=O)Nc2cccc3c2O[C@H](CN(C)S(=O)(=O)c2cn(C)cn2)[C@@H](C)CN([C@H](C)CO)C3=O)cc1`, for which the relative growth is 1.01. `CN[C@H]1[C@@H](O[C@H]2[C@@H](O[C@H]3[C@@H](O)[C@@H](O)[C@@H](NC(=N)N)[C@@H](O)[C@@H]3NC(=N)N)O[C@@H](C)[C@@]2(O)C=O)O[C@@H](CO)[C@@H](O)[C@@H]1O.CN[C@H]1[C@@H](O[C@H]2[C@@H](O[C@H]3[C@@H](O)[C@@H](O)[C@@H](NC(=N)N)[C@@H](O)[C@@H]3NC(=N)N)O[C@@H](C)[C@@]2(O)C=O)O[C@@H](CO)[C@@H](O)[C@@H]1O.O=S(=O)(O)O.O=S(=O)(O)O.O=S(=O)(O)O`: the relative growth was 0.372. Take `C[C@H]1CN([C@@H](C)CO)C(=O)c2cc(C#CC3(O)CCCC3)cnc2O[C@H]1CN(C)C(=O)CN(C)C`: the relative growth is 0.988.

For the compound `Cc1cc(O)c(C=O)c(O)c1C(=O)O`, the relative growth was 1.07. In the case of `C[C@H](CO)N1C[C@H](C)[C@H](CN(C)C(=O)Nc2ccc(F)cc2)OCCCC[C@H](C)Oc2ccc(NC(=O)C3CCOCC3)cc2C1=O`, the relative growth was 0.981.

For `C[C@@H]1CN([C@H](C)CO)C(=O)Cc2cc(NC(=O)C3CCCCC3)ccc2O[C@H]1CN(C)Cc1ccc(C(=O)Nc2ccccc2N)cc1`, the relative growth was 0.979. As for `CN(c1ccc(N)cc1[N+](=O)[O-])S(C)(=O)=O`, the figure is 1.02.

For the compound `CC(O)C1C(=O)N2C(C(=O)O)=C(SC3CNC(C(=O)N(C)C)C3)C(C)C12` (stereo unspecified), the relative growth was 0.0517 (active).

Consider `CC(=O)Nc1ncc([N+](=O)[O-])s1`, for which the relative growth was 0.923. On to `CC1(C)S[C@@H]2[C@H](NC(=O)[C@H](N)c3ccccc3)C(=O)N2[C@H]1C(=O)OCOC(=O)[C@@H]1N2C(=O)C[C@H]2S(=O)(=O)C1(C)C`, for which the relative growth was 0.107 (active).

Take `CCOC(=O)OC(C)OC(=O)C1N2C(=O)C(NC(=O)C(N)c3ccccc3)C2SC1(C)C.Cl` (stereo unspecified): the relative growth is 0.0511 (active).

Turning to `C[C@H](CO)N1C[C@H](C)[C@H](CN(C)Cc2ccc(-c3ccccc3)cc2)Oc2c(NC(=O)c3nc4ccccc4s3)cccc2C1=O`, the relative growth is 1.01. As to `CO/N=C1\CN(c2nc3c(cc2F)c(=O)c(C(=O)O)cn3C2CC2)C[C@@H]1CN`, the relative growth is 0.154 (active).

Regarding `C[C@@H]1CCCCO[C@@H](CN(C)C(=O)NC2CCCCC2)[C@@H](C)CN([C@H](C)CO)C(=O)c2cc(NC(=O)C3CCCCC3)ccc2O1`, the relative growth was 1.02. In the case of `C[N+](C)(CCOc1ccccc1)Cc1ccccc1.O=C([O-])c1cc2ccccc2cc1O`, the relative growth was 0.93. As for `COc1cc2c(cc1OC)CN(CCc1ccc(NC(=O)c3cc(OC)c(OC)cc3NC(=O)c3cnc4ccccc4c3)cc1)CC2`, the figure is 0.965; as for `C[C@@H]1CCCCO[C@H](CN(C)Cc2ccccc2)[C@@H](C)CN([C@@H](C)CO)C(=O)c2cc(NS(=O)(=O)c3ccc(Cl)cc3)ccc2O1`, 0.981. As for `CN(C)c1ccc(O)c2c1CC1CC3C(N(C)C)C(O)=C(C(N)=O)C(=O)C3(O)C(O)=C1C2=O.Cl` (stereo unspecified), the figure is 0.0626 (active).

In the case of `O=C(O)c1ccc2c(c1)OCO2`, the relative growth is 0.853. As for `CO[C@@]12[C@H](COC(N)=O)C3=C(C(=O)C(C)=C(N)C3=O)N1C[C@@H]1N[C@@H]12`, the figure is 1.01.

The values are drawn from the supplement of paper PMC9446081.
